Experimental data from the supplement of paper PMC6555819.

How the values were obtained:
Test in all cases: PBM binding z-score (relative to random genomic background probes); higher = stronger binding; sequences stand for … in GC…GCGATTGACAGCGTAGAATGAAGG
[1] = system: FXR:RXRa (NR concentration 270 nM, RXRa partner concentration 90 nM)
How it was run: (§1)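 Ligand-free nuclear receptor dimers were applied to custom Agilent 4×180K protein-binding microarrays whose double-stranded probes carried direct-repeat seeds, single-nucleotide variants, half-site ablations and random human genomic background sequences in 34-nt variable regions. Incubation lasted 1 h. Binding z-scores were computed against the random background probes from regression-normalized fluorescence.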

[2] = system: LXRa:RXRa (NR concentration 270 nM, RXRa partner concentration 90 nM)
How it was run: as §1

[3] = system: LXRa homodimer (NR concentration 270 nM)
How it was run: as §1

[4] = system: LXRb:RXRa (NR concentration 270 nM, RXRa partner concentration 90 nM)
How it was run: as §1

[5] = system: LXRb homodimer (NR concentration 270 nM)
How it was run: as §1

[6] = system: PPARa:RXRa (NR concentration 270 nM, RXRa partner concentration 90 nM)
How it was run: as §1

[7] = system: PPARg:RXRa (NR concentration 180 nM, RXRa partner concentration 90 nM)
How it was run: as §1

[8] = system: PPARg:RXRa 270nM:90nM, anti-RXR (NR concentration 270 nM, RXRa partner concentration 90 nM)
How it was run: as §1

[9] = system: PPARg:RXRa 30nM:10nM, anti-RXR (NR concentration 30 nM, RXRa partner concentration 10 nM)
How it was run: as §1

[10] = system: PPARg:RXRa 90nM:30nM, anti-RXR (NR concentration 90 nM, RXRa partner concentration 30 nM)
How it was run: as §1

[11] = system: PPARg:RXRa DBDmut IVT, anti-RXR (DBD mutation: RXRa K156A/R161A, NR concentration 270 nM, RXRa partner concentration 90 nM)
How it was run: as §1

[12] = system: PPARg:RXRa IVT, anti-PPARg (NR concentration 270 nM, RXRa partner concentration 90 nM)
How it was run: as §1

[13] = system: PPARg DBDmut:RXRa IVT, anti-PPARg (DBD mutation: PPARg1 K132A/R137A, NR concentration 270 nM, RXRa partner concentration 90 nM)
How it was run: as §1

[14] = system: PPARg DBDmut IVT, anti-PPARg (DBD mutation: PPARg1 K132A/R137A, NR concentration 270 nM)
How it was run: as §1

[15] = system: PPARg homodimer (NR concentration 180 nM)
How it was run: as §1

[16] = system: PXR:RXRa (NR concentration 270 nM, RXRa partner concentration 90 nM)
How it was run: as §1

[17] = system: PXR homodimer (NR concentration 270 nM)
How it was run: as §1

[18] = system: RARa:RXR (NR concentration 270 nM, RXRa partner concentration 90 nM)
How it was run: as §1

[19] = system: RARa homodimer (NR concentration 270 nM)
How it was run: as §1

[20] = system: RARb:RXRa (NR concentration 270 nM, RXRa partner concentration 90 nM)
How it was run: as §1

Sequence	PBM binding z-score [1]	PBM binding z-score [2]	PBM binding z-score [3]	PBM binding z-score [4]	PBM binding z-score [5]	PBM binding z-score [6]	PBM binding z-score [7]	PBM binding z-score [8]	PBM binding z-score [9]	PBM binding z-score [10]	PBM binding z-score [11]	PBM binding z-score [12]	PBM binding z-score [13]	PBM binding z-score [14]	PBM binding z-score [15]	PBM binding z-score [16]	PBM binding z-score [17]	PBM binding z-score [18]	PBM binding z-score [19]	PBM binding z-score [20]
TCATATAGGTAAACAGGTGAGAGTCCGTAAGTTA	0.963	0.822	0.145	0.682	0.166	2.04	2.39	3.16	3.77	3.41	4.89	4.22	0.855	1.05	0.708	0.6	0.674	0.689	1.25	0.677
ACTAGCAGGCCAAGTTTGGGTCGCTCAAACAAAG	-0.398	-0.635	-0.922	-0.551	-0.759	-0.185	-0.746	-0.638	-1.08	-1.15	0.683	0.332	-0.842	-0.527	-0.566	-0.33	-0.606	-0.147	-1.09	0.491
ATATGTTGGTTATCGGGTCATTCAGTTTGCGCAT	2.39	2.42	1.49	2.76	1.77	2.86	1.7	2.19	0.577	1.65	2.6	3.36	1.53	2.49	2.81	3.49	7.6	3.19	2.08	2.05
CTCGTAAGGTCGTGCTCAGGTGAGTATACCAAAC	3.16	2.44	-0.206	1.97	0.357	3.48	0.721	1.85	0.398	1.07	0.319	1.17	0.192	0.162	1.03	2.23	-0.00148	3.61	-0.224	2.83
CCGACTGGGGCAGAAAGGTTGCCATACCATCCGG	-0.157	-0.408	-0.611	-0.446	-1.22	0.46	0.735	1.19	-0.155	0.7	1.37	1.17	-1.21	-1.54	-0.128	-0.241	-0.699	-0.0627	-0.964	0.6
CCTTACCGGTCACTGACAGGTTATAGCATTTGGA	1.09	1.89	1.73	1.31	0.619	1.49	0.664	0.675	0.114	0.418	0.892	1.17	0.534	0.217	2.23	1.01	0.467	1.29	1.61	3.06
GCTGCTAGGTCAGATTGGTCAGCTAACGGGTACG	1.36	0.957	-0.166	0.562	-0.238	1.68	0.672	0.718	-0.273	0.427	2.72	2.3	-0.411	-0.686	0.271	0.33	-0.223	0.855	-0.468	3.27
AGAACGAGGGCATTGAGTTGATAGCACGGGTGGC	0.832	0.491	-0.273	0.0744	-0.545	1.26	1.02	0.78	-0.308	6.55e-05	2.94	2.27	0.115	-0.519	0.179	2.79	9.1	0.267	-0.274	1.87
CCTAGTTGGTCCGGAGGTCACACACCGGATATGA	3.5	3.34	2.47	3.37	0.577	3.61	2.4	3.54	1.51	3.05	0.0727	1.77	-0.285	0.613	2.74	4.13	1.54	4.43	1.45	3.47
GATACAGGGTCAGCTAGAGGCCCGAGTATGGAAA	4.27	2.31	-0.511	1.8	-0.813	4.42	3.6	3.1	0.492	1.92	0.969	2.18	-0.156	-0.833	1.37	1.72	-0.766	2.93	-0.152	3.83
CCAGACAGATGAGAAGGTAACTCAGCCTCGATTA	-0.147	-0.0249	0.532	-0.254	-0.206	-0.358	0.455	-0.402	-0.157	-0.366	0.125	-0.374	0.361	-0.388	1.08	-0.297	0.323	-0.00624	1.43	-0.0941
CGAACTAGGTGATCCAGGACAGTGAATACATTGA	-0.144	-0.403	-0.0294	-0.189	-0.452	1.76	2.3	1.72	0.625	1.09	5.95	5.54	1.12	0.847	0.425	-0.38	0.369	0.202	0.271	0.0644
GCGACTGGGGCATCAGCAAGTTACCATAACTTAA	-0.358	-0.587	-0.708	0.105	-0.805	0.514	0.866	1.08	-0.463	0.387	3.88	2.87	-1.33	-0.593	-0.528	-0.359	-0.789	-0.454	-0.707	0.453
GCGACTGGGGCATCAGCAGTTTACCATAACTTAA	-0.0811	-0.328	-0.256	0.505	-0.674	0.605	0.756	1.18	-0.193	0.414	3.71	2.93	-0.206	0.0271	0.458	0.227	0.14	0.0655	0.0729	0.388
GCGACTGGAGCATCAGCAGGTTACCATAACTTAA	-0.588	-0.33	-0.742	-0.376	-1.27	0.165	0.329	-0.223	-0.632	-0.253	0.414	0.0135	-1.51	-0.56	-0.607	-0.228	-0.687	0.0402	-1.07	-0.26
CTCGAAAGGTCGTGCTCAGGTGAGTAGACCAAAC	5.65	3.86	-0.195	3.08	0.0468	4.81	2.71	3.96	0.899	2.88	0.641	1.86	1.76	0.659	3.39	3.11	-0.191	4.48	-0.171	3.91
AGAATGAGGTTATACGTAGATCAGGGGAGAAAGT	1.99	1.93	0.147	1.96	0.558	3.05	1.83	2.06	0.697	1.06	4.24	2.13	1.07	0.577	0.74	1.36	0.423	1.87	1.13	1.45
